RECQ1 inh = blocks DNA unwinding by human RECQ1. P46063. RECQ1 DNA unwinding, red fluorescence kinetic read. Potency, µM (highest dose often 57.3 µM), actives largely listed as inhibitors. actives 0.54% (n = 240,000); further: nearly all actives have a fitted effect of over 30% in size
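50 nM RECQ1T1 preincubated 15 min with compound in Tris pH 8.0 buffer with MgCl2, DTT, Tween-20 and 2.5 ug/ml poly(dI-dC); started with 200 nM TAMRA/BHQ-2 forked duplex and 2 mM ATP. Unwinding read as fluorescence (525/598 nm), two reads 2 h apart.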
KDM4E inh = blocks human JMJD2E demethylase activity; JMJD2E catalytic domain, FDH-coupled NADH fluorescence (FDH is formaldehyde dehydrogenase); Potency, µM (top dose mostly 57.1 µM), hits mostly inhibitors; actives 1.6% (n = 230,000); active means well fitted inhibition curve with a large enough effect, not every such curve was filed as active; inconclusive means small, poorly fitted or top-dose-only effect, or another doubt; inactive means no such curve, though single readings can be large or run the other way; further: nearly all actives have a fitted effect of over 50% in size
APEX1 inh = inhibitors of human APE1 endonuclease; P27695; recombinant APE1, TAMRA/BHQ-2 abasic DNA cleavage fluorescence; Potency, µM (top dose mostly 65.8 µM), hits mostly inhibitors; actives 0.35% (n = 350,000); AID 2517; further: nearly all actives have a fitted effect of over 55% in size
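0.75 nM APE1 + cpd, 15 min RT; start w/ 50 nM TAMRA/BHQ-2 THF-abasic dsDNA; kinetic fluor 525/598 nm ×3 reads @60 s; Δ(read3−read1); normalized to DMSO and NSC13755 control wells.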
BLM helicase inh = Bloom syndrome helicase (human) inhibition. P54132. recombinant BLM DNA unwinding, fluorescence dequenching. Potency, µM (titrated, usually from 56.1 µM), usual class: inhibitors. actives 0.2% (n = 350,000); further: nearly all actives have a fitted effect of over 35% in size
TDP1 inh = TDP1 (human) enzyme inhibition | Q9NUW8 | Potency, µM (highest dose often 130 µM), actives largely listed as inhibitors | actives 0.28% (n = 350,000) | recombinant TDP1, AlphaScreen DNA substrate cleavage; further: nearly all actives have a fitted effect of over 40% in size
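Signal: AlphaScreen proximity between streptavidin donor and anti-FITC acceptor beads on intact substrate. Reaction: Tdp1 1 nM, substrate 15 nM final, 5 min RT after 15 min compound preincubation.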
KAT2A inh = inhibitors of human GCN5L2 histone acetyltransferase; Potency, µM (top dose mostly 58.9 µM), hits mostly inhibitors; actives 0.21% (n = 390,000); GCN5L2 HAT assay, ThioGlo1 CoA-SH fluorescence; AID 504327
Target sequence (Q92830 whole entry, looked up): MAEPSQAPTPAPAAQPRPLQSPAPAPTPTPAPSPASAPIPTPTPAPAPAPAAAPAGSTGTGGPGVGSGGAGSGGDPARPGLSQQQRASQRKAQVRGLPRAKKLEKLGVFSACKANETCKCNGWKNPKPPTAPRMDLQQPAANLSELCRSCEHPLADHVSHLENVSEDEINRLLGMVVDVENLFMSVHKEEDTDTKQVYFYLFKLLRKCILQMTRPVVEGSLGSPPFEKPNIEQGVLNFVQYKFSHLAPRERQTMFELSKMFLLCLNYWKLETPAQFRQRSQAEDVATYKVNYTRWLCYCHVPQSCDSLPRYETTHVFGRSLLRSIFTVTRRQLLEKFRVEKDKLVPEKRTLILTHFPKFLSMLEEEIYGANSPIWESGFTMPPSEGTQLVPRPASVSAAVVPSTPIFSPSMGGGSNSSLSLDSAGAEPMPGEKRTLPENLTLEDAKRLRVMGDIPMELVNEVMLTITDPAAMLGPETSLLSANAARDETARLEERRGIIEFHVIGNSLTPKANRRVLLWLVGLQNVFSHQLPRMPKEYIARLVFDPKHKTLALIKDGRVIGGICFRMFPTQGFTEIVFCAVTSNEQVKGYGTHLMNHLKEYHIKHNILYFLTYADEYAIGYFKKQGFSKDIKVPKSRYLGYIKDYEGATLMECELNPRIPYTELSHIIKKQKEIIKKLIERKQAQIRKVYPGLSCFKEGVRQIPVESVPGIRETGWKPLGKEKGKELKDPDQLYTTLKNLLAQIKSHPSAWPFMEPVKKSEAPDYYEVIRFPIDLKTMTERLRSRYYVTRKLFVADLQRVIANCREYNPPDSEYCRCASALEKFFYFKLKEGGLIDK
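qHTS, 1536-well. 20nM enzyme, pH 7.5 HEPES/EDTA/Tween-20 buffer; 15 min compound preinc., RT. Start: 75uM H3(1-25), 70uM AcCoA, 50uM ThioGlo1. Read Ex340/Em540 at t=0 (autofluorescence flag) and t=20 min.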
Each line names hits and unclear results; the compound was inactive in the other large screens; ! = repeats disagree. Many of the other results were omitted from the sample, so hits are more common in it than they were. Unless noted, the call rests on the fitted dose curve; in most records, active means well fitted curve in the direction sought with a large enough effect; inconclusive means small, poorly fitted or top-dose-only effect, or another doubt; inactive means no such curve, though single readings can be large; an effect the other way counts as inactive or inconclusive.

Cc1ccc(O)c(N=CC2=C(O)c3ccccc3C2=O)c1	none
Cc1ccc(NS(=O)(=O)c2cc3c(cc2-c2cn[nH]c2)NC(=O)CO3)cc1C	none (no result: RECQ1 inh, KDM4E inh, APEX1 inh, BLM helicase inh, KAT2A inh)
CC(=O)OCCn1c2nc(=O)[nH]c(=O)c-2nc2cc(C)c(C)cc21	KDM4E inh 2.8µM, TDP1 inh 3.5µM, KAT2A inh inconclusive
O=C(O)CCc1ccc(-c2cccs2)n1-c1ccc(C(=O)O)cc1	KDM4E inh inconclusive, APEX1 inh inconclusive
O=C(CNc1ccc(F)cc1)N/N=C/c1c(O)ccc2ccccc12	none (no result: RECQ1 inh, KDM4E inh, TDP1 inh)
C[C@H]1C(c2cccc(Cl)c2)=NN(c2ccccc2)[C@@H]1CO	TDP1 inh 39.8µM, KAT2A inh inconclusive (no result: KDM4E inh)
CC(C)C1Nc2ccc(S(N)(=O)=O)cc2C2C=CCC21 (stereo unspecified)	none
O=C1CCc2cc(S(=O)(=O)Nc3cccnc3)ccc2N1	none (no result: RECQ1 inh, KDM4E inh, APEX1 inh, BLM helicase inh, KAT2A inh)
COc1ccc2nc3cc(Cl)ccc3c(Nc3cc(C(C)C)c(O)cc3C)c2c1	KDM4E inh inconclusive
NC(Cc1cc(I)c(Oc2ccc(O)c(I)c2)c(I)c1)C(=O)O (stereo unspecified)	APEX1 inh inconclusive
Cc1ccccc1-c1cncnc1NCCN1CCOCC1	TDP1 inh 35.5µM
CC(=O)Nc1ccc(OCc2cccc(C3Nc4ccccc4C(=O)N3Cc3ccco3)c2)cc1 (stereo unspecified)	none (no result: RECQ1 inh, KDM4E inh, APEX1 inh, BLM helicase inh, KAT2A inh)
CC(C)COCc1ccc(O)c2ncccc12	KDM4E inh 20µM
COc1ccccc1C1Nc2c(sc3nc(C)cc(C)c23)C(=O)N1c1ccccc1 (stereo unspecified)	none (no result: RECQ1 inh, KDM4E inh, APEX1 inh)
Cc1c(Cl)cccc1N1CC(C)(C)C1=O	RECQ1 inh 17.8µM
CN1CCc2c(sc3ncn4nc(-c5ccccc5O)nc4c23)C1	KDM4E inh 22.4µM
Cc1ccc(C)n1-c1cccc(C(=O)Nc2ccccc2)c1	KDM4E inh inconclusive (no result: TDP1 inh)
CCOC(=O)c1sc2nc3c(SCCC#N)cc(C(=O)c4cc(F)ccc4O)cn3c(=O)c2c1C	KDM4E inh inconclusive
COc1ccc(NS(=O)(=O)c2ccc3c(c2)CCC(=O)N3)cc1	none (no result: RECQ1 inh, KDM4E inh, APEX1 inh, BLM helicase inh, KAT2A inh)
O=C(Nc1nc2ccccc2n1CCN1CCOCC1)c1cn(-c2ccccc2)nc1-c1ccccc1	KDM4E inh 25µM
C/C(=N/O)c1ccccn1	KDM4E inh 18µM
Oc1ccc(-c2nc(-c3ccc(O)c(O)c3)cs2)cc1	RECQ1 inh inconclusive, KDM4E inh 28µM, APEX1 inh inconclusive
O=C1/C(=C\c2cccc(O)c2O)SC(=S)N1Cc1ccccc1	KAT2A inh 20µM (no result: RECQ1 inh, KDM4E inh, TDP1 inh)
CCNc1ccccc(C(=O)/C=C/c2ccc3c(c2)OCO3)c1=O	RECQ1 inh inconclusive, KDM4E inh 20µM
CC(C)C[C@H](NC(=O)[C@H](Cc1cnc[nH]1)NC(=O)[C@@H](N)Cc1cnc[nH]1)C(=O)NCC(=O)NCC(=O)N[C@@H](C)C(=O)N[C@@H](CCCCN)C(=O)N[C@@H](CCC(N)=O)C(=O)N[C@@H](C)C(=O)NCC(=O)N[C@@H](CC(=O)O)C(=O)N[C@H](C(=O)O)C(C)C	none (no result: KDM4E inh)
Cc1cccc(N=C2NC(=O)/C(=C/c3cccn3C)S2)c1C	none (no result: TDP1 inh)
O=C(Cn1cc2c(n1)CCCC2)NC1CCCCCC1	none
O=C(/C=C/c1ccc2c(c1)OCO2)c1cccs1	KDM4E inh 22.4µM
CCNc1nc(NCC)n2c(SCC(=O)Nc3cccc(Cl)c3)nnc2n1	APEX1 inh 27µM (no result: RECQ1 inh, KDM4E inh, BLM helicase inh, TDP1 inh)
O=C(NC1CC1)C1=C[C@@H](c2c[nH]c3ccccc23)C[C@@H](OCc2ccc(CO)cc2)O1	KDM4E inh 25µM
C=N[C@@H](C(=O)N[C@@H]1C(=O)N2[C@@H]1SC(C)(C)[C@@H]2C(=O)O)c1ccccc1	none (no result: RECQ1 inh, KDM4E inh, BLM helicase inh, TDP1 inh, KAT2A inh)
C=Cc1ccc(S(=O)(=O)O)cc1	APEX1 inh 14µM (no result: KDM4E inh, TDP1 inh)
CC(=O)N=Cc1c(C)c(C#N)c(=O)n(C)c1O	KDM4E inh inconclusive
CN(C)c1ccc2c(-c3ccccc3)c3ccc(=[N+](C)C)cc-3oc2c1	RECQ1 inh 28µM, APEX1 inh 28µM, BLM helicase inh 28µM, KAT2A inh inconclusive (no result: KDM4E inh)
CCc1ccc(O)c(N=Cc2ccccc2O)c1	KDM4E inh inconclusive
CCc1cc(=O)oc2c3c(cc(OCC(=O)NCCCC(=O)O)c12)OC(C)(C)CC3	KAT2A inh 10µM (no result: RECQ1 inh, KDM4E inh, TDP1 inh)
O=C(c1cccc2ccccc12)N1CCN(S(=O)(=O)c2ccccc2)CC1	none (no result: RECQ1 inh, KDM4E inh, APEX1 inh, BLM helicase inh, KAT2A inh)
O=C1C2=CC[C@@H]3C(=O)N(c4ccc(F)cc4F)C(=O)[C@H]3[C@H]2[C@H](O)[C@H]2O[C@H]12	TDP1 inh inconclusive (no result: KDM4E inh, KAT2A inh)
Cc1cc(-c2csc(NC(=O)c3cccc(S(=O)(=O)N(C)C)c3)n2)c(C)n1-c1ccccc1	KDM4E inh 13µM
Oc1c(C(Nc2nccs2)c2ccc(C(F)(F)F)cc2)ccc2cccnc12 (stereo unspecified)	KDM4E inh 3.5µM
COC(=O)c1ccccc1S(=O)(=O)N1CCc2nc(-c3ccc(OC)cc3C)c3c(c2C1)CO[C@@H](c1ccccc1)C3	none (no result: KAT2A inh)
Cc1cc(C(=O)Nc2sc(C)c(C)c2C#N)no1	none
